Most compounds without a hit are left out; they make up all but 3.5% or so of the library.
MITF primary – blocks human microphthalmia-associated transcription factor; 650,000 tested, 0.91% active; AlphaScreen MITF homodimerization, bead proximity signal; inhibition, % at 2.6 µM; in the data active = inhibition above about 50%;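 note: 0% = vehicle wells with protein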
Target sequence (O75030 whole entry, looked up): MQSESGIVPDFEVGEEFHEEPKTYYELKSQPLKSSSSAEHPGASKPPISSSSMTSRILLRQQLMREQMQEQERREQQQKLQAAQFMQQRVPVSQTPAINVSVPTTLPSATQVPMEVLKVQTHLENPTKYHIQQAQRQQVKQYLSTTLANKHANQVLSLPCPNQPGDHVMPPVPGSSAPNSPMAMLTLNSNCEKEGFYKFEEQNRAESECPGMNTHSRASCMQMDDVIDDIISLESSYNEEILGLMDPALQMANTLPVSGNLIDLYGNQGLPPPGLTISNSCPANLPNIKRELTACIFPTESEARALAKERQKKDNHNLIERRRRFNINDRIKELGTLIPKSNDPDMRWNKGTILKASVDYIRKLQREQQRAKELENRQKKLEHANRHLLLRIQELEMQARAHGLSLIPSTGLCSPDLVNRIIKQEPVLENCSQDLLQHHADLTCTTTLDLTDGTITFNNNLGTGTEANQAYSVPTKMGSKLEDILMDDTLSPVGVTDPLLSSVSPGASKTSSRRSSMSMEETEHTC
FBW7 activator – activators of human E3 ligase FBW7; Q969H0; 650,000 tested, 0.13% active; AID 1259310; normalized activity (activation), % at 26.1 µM; AlphaScreen FBW7–phospho-cyclin E peptide binding, activator screen; in the data active = normalized activity above about 1.9%;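 note: purified mutant Fbw7 with reduced substrate affinity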
TEAD-YAP inh – TEAD-YAP interaction inhibition. inhibition, % at 9.12 µM. HEK-TIYL cells, TEAD-Gal4/YAP UAS-luciferase luminescence. 640,000 tested, 1.4% active. AID 1259422; in the data active = inhibition above about 32%;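 note: 0% = median of test compound wells and 100% = reference inhibitor wells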
GPR151 ag – activates the human receptor GPR151; Q8TDV0; PathHunter beta-arrestin GPR151 cells, luminescence; activation, % at 11.2 µM; 650,000 tested, 1% active; AID 1508602; in the data active = activation above about 4.9%;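 note: 0% = median of compound wells and 100% = cells with positive control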
GPR151 confirm – confirmation of human GPR151 activators; GPR151 PathHunter beta-arrestin cells, luminescence, 90 min; % of EA-reagent control over plate median; shares compounds with GPR151 ag; AID 1508609; activation, % at 11.2 µM; 6,700 tested, under 10 active;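 active = mean percent activation across replicates above the confirmation screen cutoff of 4.91%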
GPR119 counter – activates human GPR119 in a GPR151 counter-screen. AID 1508611. activation, % at 11.2 µM. 6,700 tested, 0.3% active. GPR119 PathHunter beta-arrestin cells, luminescence, 90 min; 0 = compound-well median, 100 = enzyme-acceptor control. shares compounds with GPR151 ag;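 active = mean percent activation in the counterscreen above 29.09%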;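 note: counterscreen on off-target GPR119 to flag nonselective hits from the GPR151 activator screen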
* hit, by the source's call; . = no result given; ! = a repeat was not active.

SMILES | MITF primary | FBW7 activator | TEAD-YAP inh | GPR151 ag | GPR151 confirm | GPR119 counter
NC(=O)CSc1nnc(Cc2c[nH]c3ccccc23)n1Cc1ccccc1 | -1.9 | 0.8 | 10.5 | -1.1 | . | .
CC(=O)c1ccc(NC(=O)CSc2ccc(C)cc2)cc1 | 11.7 | 0.1 | -39.4 | 5.5* | 0.7 | 4.0
Cc1cccc(CN2C(=O)C3CCCN3c3ccc(C#N)cc32)c1 (configuration not stated) | 0.5 | 0.0 | -5.5 | 9.4* | -0.4 | -6.8
CCc1cccc(OCCN2CCOCC2)c1 | 31.9 | 0.1 | -18.9 | -0.2 | . | .
OCC1CCCN1c1nc(NC2CC2)c2ncn(-c3ccsc3)c2n1 (configuration not stated) | 3.6 | 0.0 | 1.1 | 2.0 | . | .
CC1(C)C2CCC1(C)C(Nc1ccc(N)c([N+](=O)[O-])c1)(S(=O)(=O)O)C2[n+]1ccccc1 (configuration not stated) | 3.8 | -0.1 | 0.5 | 5.6* | -0.8 | -7.6
N#CC1=C(N)Oc2n[nH]c(-c3ccccc3)c2C1c1ccc(Cl)c([N+](=O)[O-])c1 (configuration not stated) | -2.8 | 0.1 | -1.7 | 6.1* | -0.1 | 3.1
O=C(Nc1ccc2oc(-c3ccccc3)nc2c1)c1cc(Br)ccc1Cl | 3.7 | -0.2 | -8.3 | 0.5 | . | .
CCOC(=O)c1nnn(CC(=O)NC(=O)Nc2cccc(CC)c2)c1C(=O)OCC | 3.0 | 0.0 | 2.7 | 5.7* | 1.5 | 10.1
CCCN(CCC)S(=O)(=O)c1ccc(NC(=O)CCc2ccccc2)cc1 | -2.9 | 0.1 | 10.7 | 7.6* | 0.4 | -7.4
O=C1N(Cc2cccnc2)C[C@@H]2C[C@@H](c3ccc(Oc4ncccn4)cc3)N3CCC[C@@]123 | 5.3 | 0.0 | 1.2 | 0.4 | . | .
COc1ccc(-n2nc(C(=O)Nc3cc(Cl)ccc3OC)c3ccccc3c2=O)c(OC)c1 | -1.9 | -0.1 | -6.2 | -1.7 | . | .
CC(C)c1ccc(OCC(=O)NCCCS(=O)(=O)N2CCc3ccccc3C2)cc1 | 1.0 | 0.1 | 2.1 | 8.2* | 0.6 | -0.8
OCC1(CO)COC(c2ccc(Cl)cc2Cl)N1 (configuration not stated) | -7.3 | -0.2 | -3.1 | -0.9 | . | .
CCCCn1c(C)c(Cc2ccccc2)[nH]c1=O | -12.0 | -0.4 | 8.8 | 6.1* | 0.3 | -0.3
COc1ccc(CCNC(=O)c2ccc(Cn3c(=S)[nH]c4cc(C(=O)O)ccc4c3=O)cc2)cc1OC | -2.6 | -0.3 | 5.1 | 4.5 | . | .
Cc1cc(NC(=O)c2cn(-c3ccc(Cl)cc3)c(=O)c3ccccc23)no1 | 2.9 | 0.8 | 4.1 | 0.7 | . | .
CC12CCC(C(=O)NCCN3CCOCC3)(OC1=O)C2(C)C (configuration not stated) | 13.2 | 0.3 | -13.1 | 5.9* | -0.1 | -5.3
COc1ccc2[nH]c(C)c(Br)c(=O)c2c1 | -2.9 | 0.0 | 5.9 | 6.4* | 0.0 | 5.3
COc1ccc(CNC(=O)c2ccc(NS(C)(=O)=O)cc2)cc1 | -2.2 | -0.1 | 3.8 | 4.9* | 0.7 | 11.7
CC(C)(C)c1ccc(OCCON2C(=O)CCC2=O)c(Cl)c1 | -27.8 | -0.1 | 2.1 | 3.3 | . | .
CC(NC(=O)CN1C(=O)CC(C)(C)S(=O)(=O)c2ccccc21)c1ccccc1 (configuration not stated) | 13.5 | 0.0 | 3.8 | -0.9 | . | .
CC(=O)OC[C@H]1O[C@@H](n2ccc(=O)[nH]c2=S)C(OC(C)=O)C1OC(C)=O (some centres not stated) | -6.5 | -0.1 | -1.3 | 5.9* | -0.1 | -9.5
C=CCn1c(=O)c2ccccc2n2c(SCC(=O)Nc3ccccc3C(=O)OC)nnc12 | -6.9 | -0.1 | 1.0 | 5.0* | 0.1 | -5.6
CCOC(=O)Cc1csc(SCC(=O)c2c(C)[nH]c3ccccc23)n1 | 4.9 | 0.2 | 1.8 | 2.1 | . | .
Cc1ccc(NC(=O)CO/N=C(\N)c2nonc2N)cc1 | 8.5 | 0.1 | 6.5 | 5.9* | 0.7 | -6.3
CCOC(=O)c1oc2ccccc2c1NC(=O)c1ccc(Cl)s1 | 15.4 | 0.3 | -26.2 | 6.5* | -0.5 | -2.1
O=C(CSCCc1ccccn1)Nc1ccc(I)cc1 | -13.7 | 0.0 | -24.8 | 5.7* | -0.3 | 4.5
C=CCOC(=O)C1=C(C)NC(C)=C(C(=O)OCC=C)C1c1ccc(O)c(OC)c1 | -3.7 | -0.1 | -1.3 | 0.7 | . | .
Cc1ccnc(SCc2nc3ccc(Cl)cn3c2Br)n1 | 6.6 | 0.3 | -40.1 | -0.7 | . | .

Assay outcomes deposited in PubChem BioAssay by The Scripps Research Institute Molecular Screening Center.
